# “And” between values parts separate entries of the source, which are not always exact repeats. Equal entries are not always repeated. The source made the active and inactive calls.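 The calls were made as follows, unless noted: active = compounds whose cell count with miR-34 switched on is under 0.7 times the count with it off; inactive = the rest.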
# Assays:
# [1] = compounds altering viability of human ES cells (AID 493140; call rule not given here;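 also: cells exposed to compounds for four days before counting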); conditions: human embryonic stem cell survival screen; stronger effect = higher value
# [2] = P. berghei load reduction in hepatocytes – cell-based, HepG2, luciferase luminescence, HepG2 viability, primary screen (AID 624349; in the data active = parasite load remaining mostly below about 12%, no sharp cut-off; inactive = mostly above about 10%;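 also: 100% = mean of DMSO negative control wells on the same plate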); conditions: P. berghei liver stage in HepG2, luciferase luminescence, concentration not given here; parasite load remaining: stronger effect = lower value; viability: measured here: HepG2 viability without parasites
# [3] = Wnt pathway potentiators raising nuclear beta-catenin – imaging, WNT3A-conditioned medium, mouse C2C12, NPC library, primary screen (AID 1117326; in the data active = nuclear beta-catenin stimulation mostly above about 4.2%, no sharp cut-off; inactive = mostly below about 10%); conditions: stronger effect = higher value
# [4] = stimulators of insulin release from INS-1E, primary screen, cell-based, 5 mM glucose, NPC library (AID 1117329;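 active = compound raises insulin release from rat beta cells at 5 mM glucose, no numeric limit stated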); conditions: rat INS-1E insulin secretion, at 10 µM, stronger effect = higher value
# [5] = growth inhibition of GSK3B-pretreated HCT116 cells – cell-based, CellTiter-Glo, 0.2 to 20 µM (AID 1117336;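 active = compounds lowering colon cancer cell viability after pretreatment blocking the GSK3B kinase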); conditions: HCT116 viability after GSK3B inhibitor, at 20 µM, stronger effect = higher value
# [6] = inhibition of endothelial tube formation, primary screen, imaging, VEGF stimulated, CD31 staining, tube area, NPC library (AID 1117340;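 active = compound that reduces growth-factor-driven endothelial tube area in a mixed cell culture, no cutoff stated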); conditions: VEGF-stimulated ADSC/ECFC co-culture, at 10 µM, stronger effect = higher value
# [7] = GLP1 release stimulators, primary, NCI-H716, NPC library (AID 1117341;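 active = compound raises GLP1 secretion from the human gut endocrine cells, with no numeric limit stated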); conditions: NCI-H716 cells, at 10 µM, stronger effect = higher value
# [8] = HCT116 colon cancer cell growth inhibition, primary screen, CellTiter-Glo luminescence, NPC library (AID 1117342;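 active = compounds that lower survival of HCT116 colon cancer cells in the luminescence readout, no numeric limit stated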); conditions: at 20 µM (top of the series)
# [9] = reduced SW480 viability measured with CellTiter-Glo, NPC library, primary (AID 1117343;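 active = compounds that lower viability of the colon cancer cells in the luminescence readout, with no numeric limit stated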); conditions: CellTiter-Glo luminescence; at 20 µM (top of the series) unless noted
# [10] = NPC library primary testing for decreased DLD-1 cell viability via CellTiter-Glo (AID 1117346;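 active = compounds that lower survival of DLD-1 colon cancer cells in the luminescence readout, no cutoff given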); conditions: DLD-1 viability, CellTiter-Glo luminescence; at 20 µM (top of the series)
# [11] = EMT-state selective cytotoxicity in co-culture – imaging, PC-3E GFP, TEM4-18 mCherry, primary screen (AID 1345086;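 active = compounds killing one labelled cell type while sparing the other, by normalised counts and ratio limits, not self-fluorescent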;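 as to all read-outs here: cells exposed to compound for 72 h before imaging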;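 as to red/green cell ratio (normalised): normalised mesenchymal count divided by normalised epithelial count so high means epithelial killing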); conditions: PC-3E GFP / TEM4-18 mCherry co-culture, imaging cell counts, at 1 µM; for red/green cell ratio (normalised): actives lie on both sides, counts scaled to control wells, 1 = unselective
# [12] = viability loss with induced miR-34 in A549 – imaging, A549 dox-inducible miR-34, nuclei and caspase counts, primary screen (AID 1347080); conditions: A549 miR-34 inducible, Hoechst nuclei count, 48 h
# [13] = MELAS cybrid and Rieske KO viability enhancers – cell-based, MELAS cybrids, Rieske KO mouse fibroblasts, CellTiter-Glo, primary screen (AID 1508586;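 active = mean z-score across replicates of 1.96 or higher in either the MELAS or the Rieske mutant cell line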;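 also: z relative to plate mean and SD of compound and empty wells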); conditions: low glucose
# [14] = molecular target: NAD(+) hydrolase SARM1 (Homo sapiens) (UniProt Q6SZW1); experiment: blocking NAD cleavage by SARM1 SAM-TIR – cell lysate, NAD-Glo luminescence (AID 1508614;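 active = compound whose remaining NAD level is above about 45 nM, limit read from the data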;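 also: higher remaining NAD means stronger inhibition of SARM1 NADase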); conditions: SAM-TIR HEK293T lysate NADase, at 1 µM, stronger effect = higher value
# NAD(+) hydrolase SARM1 (Homo sapiens), sequence (Q6SZW1 whole entry, looked up): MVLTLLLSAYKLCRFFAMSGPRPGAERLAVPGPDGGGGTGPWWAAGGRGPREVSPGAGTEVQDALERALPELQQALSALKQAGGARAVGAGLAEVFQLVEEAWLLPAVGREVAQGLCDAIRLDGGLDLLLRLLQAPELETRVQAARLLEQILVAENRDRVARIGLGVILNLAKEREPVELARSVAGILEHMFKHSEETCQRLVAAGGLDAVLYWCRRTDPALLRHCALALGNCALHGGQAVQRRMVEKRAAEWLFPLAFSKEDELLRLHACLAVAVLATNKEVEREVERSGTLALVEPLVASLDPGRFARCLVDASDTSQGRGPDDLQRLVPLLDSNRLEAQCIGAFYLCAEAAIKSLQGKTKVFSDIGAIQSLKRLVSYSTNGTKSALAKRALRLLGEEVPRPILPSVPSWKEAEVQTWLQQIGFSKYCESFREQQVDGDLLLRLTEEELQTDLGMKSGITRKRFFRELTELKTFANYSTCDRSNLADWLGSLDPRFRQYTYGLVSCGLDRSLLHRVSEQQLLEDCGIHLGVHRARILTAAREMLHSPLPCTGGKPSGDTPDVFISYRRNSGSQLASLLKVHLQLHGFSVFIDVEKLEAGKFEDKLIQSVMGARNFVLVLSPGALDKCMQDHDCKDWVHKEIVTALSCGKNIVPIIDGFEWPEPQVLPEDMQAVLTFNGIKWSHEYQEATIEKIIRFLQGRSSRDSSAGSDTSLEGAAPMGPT
# [15] = measured here: epithelial PC-3E GFP cell survival
# [16] = measured here: mesenchymal TEM4-18 mCherry cell survival
# [17] = stronger effect = lower value, cell number ratio, induced over uninduced
# [18] = measured here: relative caspase fold change +Dox/-Dox
# [19] = measured here: total cells with miR-34 induction, stronger effect = lower value
# [20] = measured here: total cells without miR-34 induction
# [21] = MELAS cybrid survival, CellTiter-Glo 48 h, stronger effect = higher value
# [22] = Rieske KO mouse fibroblast survival, CellTiter-Glo 72 h
smiles,measurement,setting,value
CNCCc1ccccn1,survival,[1],9.67 (inactive)
same,parasite load remaining,[2],177% (inactive) and 67% (inactive) and 40.9% (inactive)
same,viability,[2],106% and 76.5% and 92.3%
same,nuclear beta-catenin stimulation,[3]; at 10 µM,0.2% (inactive)
same,nuclear beta-catenin stimulation,"[3]; stimulation, at 2 µM",1.8%
same,insulin secretion stimulation,[4],-0.8% (inactive)
same,viability decrease,[5],5.6% (inactive)
same,tube area decrease,[6],-1.2% (inactive)
same,GLP1 secretion stimulation,[7],-0.6% (inactive)
same,inhibition of viability,[8],-13.4% (inactive)
same,viability decrease (inhibition),[9],-3.4% (inactive)
same,viability decrease (inhibition),[10],1.9% (inactive)
same,red/green cell ratio (normalised),[11],1.06 (inactive)
same,normalised cell number,[11]; [15],1.06
same,normalised cell number,[11]; [16],1.12
same,fold change,[12]; [17],0.848 (inactive) and 0.92 (inactive) and 0.919 (inactive)
same,fold change,[12]; [18],1.09 and 0.698 and 1.77
same,cell count,[12]; [19],9020 and 8170 and 11700
same,cell count,[12]; [20],10600 and 8880 and 12700
same,z-score,[13]; [21],-0.325 (inactive) and 0.341 (inactive)
same,z-score,[13]; [22],-0.163 and 0.19
same,remaining NAD,[14],10 nM (inactive)
N=C(N)N1CCc2ccccc2C1,survival,[1],9.58 (inactive)
same,nuclear beta-catenin stimulation,[3]; at 10 µM,0.5% (inactive)
same,nuclear beta-catenin stimulation,"[3]; stimulation, at 2 µM",0.9%
same,insulin secretion stimulation,[4],1.35% (inactive)
same,viability decrease,[5],12.1% (inactive)
same,tube area decrease,[6],-0.3% (inactive)
same,GLP1 secretion stimulation,[7],3.1% (inactive)
same,inhibition of viability,[8],9.2% (inactive)
same,viability decrease (inhibition),[9],5.1% (inactive)
same,viability decrease (inhibition),[10],0% (inactive)
same,red/green cell ratio (normalised),[11],0.87 (inactive)
same,normalised cell number,[11]; [15],1.22
same,normalised cell number,[11]; [16],1.07
same,fold change,[12]; [17],0.813 (inactive) and 0.913 (inactive) and 0.943 (inactive)
same,fold change,[12]; [18],1.55 and 2.39 and 2.81
same,cell count,[12]; [19],8490 and 11800 and 9640
same,cell count,[12]; [20],10400 and 13000 and 10200
same,z-score,[13]; [21],0.0225 (inactive) and -0.468 (inactive)
same,z-score,[13]; [22],-0.12 and -1.06
same,remaining NAD,[14],10 nM (inactive)
COc1cc(C(=O)N2CCOCC2)cc(OC)c1OC,parasite load remaining,[2],75.3% (inactive)
same,viability,[2],105%
same,nuclear beta-catenin stimulation,[3]; at 10 µM,0.3% (inactive)
same,nuclear beta-catenin stimulation,"[3]; stimulation, at 2 µM",-0.7%
same,insulin secretion stimulation,[4],-1.8% (inactive)
same,viability decrease,[5],14.1% (inactive)
same,tube area decrease,[6],-2.8% (inactive)
same,GLP1 secretion stimulation,[7],6.1% (inactive)
same,inhibition of viability,[8],-2.4% (inactive)
same,viability decrease (inhibition),[9],30.7% (inactive)
same,viability decrease (inhibition),[10],20.1% (inactive)
same,red/green cell ratio (normalised),[11],1.06 (inactive)
same,normalised cell number,[11]; [15],1.01
same,normalised cell number,[11]; [16],1.07
same,fold change,[12]; [17],0.951 (inactive)
same,fold change,[12]; [18],1.55
same,cell count,[12]; [19],11700
same,cell count,[12]; [20],12300
same,z-score,[13]; [21],0.673 (inactive)
same,z-score,[13]; [22],0.477
same,remaining NAD,[14],10 nM (inactive)
O=C(O)c1cc(-c2ccccc2)nc2ccccc12,nuclear beta-catenin stimulation,[3]; at 10 µM,2.1% (inactive)
same,nuclear beta-catenin stimulation,"[3]; stimulation, at 2 µM",0.6%
same,insulin secretion stimulation,[4],-1.6% (inactive)
same,viability decrease,[5],5.55% (inactive)
same,tube area decrease,[6],1.3% (inactive)
same,GLP1 secretion stimulation,[7],4.2% (inactive)
same,inhibition of viability,[8],-8.1% (inactive)
same,viability decrease (inhibition),[9],27.9% (inactive)
same,viability decrease (inhibition),[10],8.8% (inactive)
same,red/green cell ratio (normalised),[11],0.87 (inactive)
same,normalised cell number,[11]; [15],0.9
same,normalised cell number,[11]; [16],0.78
same,fold change,[12]; [17],0.909 (inactive) and 0.965 (inactive)
same,fold change,[12]; [18],0.94 and 1.19
same,cell count,[12]; [19],8690 and 8580
same,cell count,[12]; [20],9560 and 8890
same,z-score,[13]; [21],-0.261 (inactive)
same,z-score,[13]; [22],-0.139
same,remaining NAD,[14],10 nM (inactive)
